Data published in PubChem BioAssay (Tox21).
Active and inactive are the calls of the source. Calls follow the shape of the dose curve; as a rule, active = well fitted activation curve with a large enough effect in the repeat runs; inconclusive = weak or mixed curves; inactive = flat fitted curve, though single readings scatter.

Test: Caspase-3/7 induction in CHO-K1 cells by small molecules, qHTS assay (AID 1346980); also: nearly all actives have a fitted effect of over 15% in size
Details: CHO-K1 caspase-3/7 induction, Caspase-Glo luminescence, 17 h; series mostly up to 92.4 µM; caspase-3/7 activation: at the top concentration
Text: National Center for Advancing Translational Sciences [NCATS]
NIH Chemical Genomics Center [NCGC]
U.S. Environmental Protection Agency [EPA]
National Institutes of Environmental Health Sciences [NIEHS]
National Toxicology Program [NTP]
Apoptosis is a process of programmed cell death and plays a central role in the development of multicellular organisms. It is a highly regulated process and induces cell death by activating caspases, which are the members of cysteine aspartic acid-specific protease (caspase) family. Caspases involved in apoptosis are classified by their mechanism of action as initiator caspases (caspase-2, -8, -9 and -10) and executioner caspases (caspase-3, -6, and -7). Inhibition of apoptosis results in number of cancers, autoimmune diseases, inflammatory diseases and viral infection. To identify small molecule compounds that induce apoptosis, a homogeneous, luminescent Caspase-Glo 3/7 assay was used. Wild type CHO-K1 cells were used to screen Tox21 libraries for identifying caspase-3/7 activity inducers.
CHO-K1 cells were dispensed at 1,500 per well in 5uL of culture medium into white solid bottom 1536-well plates (Corning Life Sciences, Corning, NY) using a Multidrop Combi (Thermo Scientific, Waltham, MA) dispenser. The assay plates were incubated at 37 C and 5% CO2 for 5hr, and then 23nL of compounds dissolved in DMSO and positive control were transferred using a Pintool station (Wako, San Diego, CA). The assay plates were incubated at 37C and 5% CO2 for 17hr. For caspase-3/7 activity read, 4uL of Caspase-Glo 3/7 reagent (Promega Corporation, Madison, WI) was added to each well of the assay plates using Flying Reagent Dispenser (FRD, Aurora Discovery, San Diego, CA) and incubated the assay plates at room temperature for 30min. The luminescence signal was quantified using a ViewLux plate reader (Perkin Elmer, Shelton, CT).
% is scaled to controls: 0 for no effect and ±100 for the full control effect.

SMILES | caspase-3/7 activation
O=[N+]([O-])c1ccc2c3c(cccc13)CC2 | 1.14% (inactive)
C=C(C)[C@@H]1CC=C(C=O)CC1 | -1.74% (inactive)
O=C(CCN1CC1)OCC(CO)(COC(=O)CCN1CC1)COC(=O)CCN1CC1 | 0.68% (inactive)
Nc1ccccc1Cl | -0.715% (inactive)
CC(CCc1ccccc1)NC(C)C(O)c1ccc(O)cc1 (stereo not given) | -0.377% [at 42.5 µM] (inactive)
C[C@]1(O)CC[C@H]2[C@@H]3CCC4=CC(=O)CC[C@]4(C)[C@@]3(F)[C@@H](O)C[C@@]21C | -1.51% (inactive)
Cc1ncsc1CCCl | -0.357% [at 42.5 µM] (inactive)
Cc1nc(N)nc(N)n1 | -0.495% (inactive)
Nc1cnn(-c2ccccc2)c(=O)c1Cl | 0.259% (inactive)
O=C1CN=C(c2ccccc2)c2cc([N+](=O)[O-])ccc2N1 | 0.235% [at 42.5 µM] (inactive)
COP(=S)(OC)Oc1c(Cl)cc(C)cc1Cl | 1.47% (inactive)
COc1cc(OC)nc(NC(=O)NS(=O)(=O)c2ncccc2OCC(F)(F)F)n1 | 0.166% (inactive)
CC(COc1ccc(Oc2ccccc2)cc1)Oc1ccccn1 (stereo not given) | -0.349% (inactive)
OC(c1ccccc1)(c1ccccc1)C1CCNCC1 | 0.249% [at 42.5 µM] (inactive)
N#CC(CCc1ccc(Cl)cc1)(Cn1cncn1)c1ccccc1 (stereo not given) | 1.58% (inactive)
CCC/C(=N\OCC)C1=C(O)CC(CC(C)SCC)CC1=O (stereo not given) | -0.0542% (inactive)
ClCC(Cl)Cl | 0.322% (inactive)
CC(=O)[C@H]1CC[C@H]2[C@@H]3CC[C@H]4C[C@H](O)CC[C@]4(C)[C@H]3C(=O)C[C@]12C | -0.67% [at 42.5 µM] (inactive)
c1cc[c]([Hg][c]2ccccc2)cc1 | -5.18% (inactive)
O=C1OC(c2ccc(O)c(S(=O)(=O)O)c2)(c2ccc(O)c(S(=O)(=O)O)c2)c2c(Br)c(Br)c(Br)c(Br)c21 | -2.12% [at 42.5 µM] (inactive)

SMILES | caspase-3/7 activation
CC1=NNC(=O)N(/N=C/c2cccnc2)C1 | -1.21% (inactive)
O=[N+]([O-])c1cccc2c([N+](=O)[O-])cccc12 | 0.273% (inactive)
CN1CCC(O)(c2ccc(F)cc2)C(C(=O)c2ccc(F)cc2)C1 (stereo not given) | -0.608% [at 42.5 µM] (inactive)
COc1cc(OC)nc(Sc2cccc(Cl)c2C(=O)O)n1 | -0.0081% (inactive)
Cc1coc2c1CCC(C)C2 (stereo not given) | -0.893% (inactive)
CCCSP(=O)(OCC)Oc1ccc(Br)cc1Cl (stereo not given) | 0.611% [at 42.5 µM] (inactive)
CCC1(c2ccccc2)C(=O)N=C(O)NC1=O (stereo not given) | 1.41% (inactive)
CNC(=O)N(C)c1nc2ccccc2s1 | -5.5% (inactive)
c1cc2c(c(N3CCNCC3)c1)OCCO2 | -0.506% [at 42.5 µM] (inactive)
CNC(=O)Oc1ccc(N(C)C)c(C)c1 | -0.336% (inactive)
CCOC(=O)C(c1c(O)c2ccccc2oc1=O)c1c(O)c2ccccc2oc1=O | -0.332% [at 42.5 µM] (inactive)
Cc1nnc2n1-c1sc(CCC(=O)N3CCOCC3)cc1C(c1ccccc1Cl)=NC2 | 0.62% [at 42.5 µM] (inactive)
BrCCCCCCBr | -0.491% (inactive)
O=C1c2ccccc2C(=O)c2ccccc21 | 2.01% [at 19 µM] (inactive)
C1CCC(C2CCCCC2)CC1 | -0.576% (inactive)
CCCSC(=O)N(CCC)CCC | 0.427% (inactive)
CCCSP(=S)(OCC)Oc1ccc(Cl)cc1Cl (stereo not given) | 0.203% (inactive)
CC(=O)CCc1ccc2c(c1)OCO2 | -1.38% (inactive)
COc1cc(OC)nc(NC(=O)NS(=O)(=O)c2ncccc2C(=O)N(C)C)n1 | -0.177% (inactive)
OCCBr | 1.68% (inactive)
